Among all 87,000 compounds or so, about 360 (0.41%) were called active. This excerpt belongs to a sample that is enriched for actives. Unmarked numbers belong to inactive results. No stated cut-off is given here; in the data, active means cytotoxicity above about 50%; inactive means the rest.

This note sets out measurements from PubChem BioAssay AID620 (Sanford-Burnham Center for Chemical Genomics, 2007).

This experiment in a line: cytotoxicity in HT1080 fibrosarcoma cells, cell-based, fluorescence readout (AID 620).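 Further: cells exposed to compound overnight then 4 h with Alamar Blue; 0% = vehicle DMSO and 100% = killing control.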 The note with it: HT1080 viability, at 10 µM, hits give high values.
`O=C1C2CCCN2C(c2cccc(F)c2)N1c1cccc(Cl)c1` (configuration not stated): the cytotoxicity was 8.3%.

In the case of `Cc1cc(C)n(-c2nc3ccccc3nc2N2CCOCC2)n1`, the cytotoxicity was -0.9%.

In the case of `Cc1cc(C)n(/N=C\c2c(O)ccc3ccccc23)c(=O)c1C(N)=O`, the cytotoxicity is 0%.

As for `Cc1nn(-c2ccccc2)c(C)c1C(=O)OCC(=O)NCc1ccco1`, the cytotoxicity was -6.6%.

In the case of `Cn1c(C(=O)N2CCC(C(=O)N3CCOCC3)CC2)cc2sccc21`, the cytotoxicity was 4.3%.

For the compound `Cc1cc(=O)oc2cc(OCC3CC(c4ccc(Cl)cc4)=NO3)ccc12` (configuration not stated), the cytotoxicity is -6.9%.

For the compound `CCOc1ccc(NC(=O)CSc2nnc(C)n2CC2CCCO2)cc1` (configuration not stated), the cytotoxicity is -2.7%.

For the compound `O=c1[nH]c(=O)n([C@H]2C[C@H](O)[C@@H](CO)O2)cc1F`, the cytotoxicity was 58.1% (active).

Consider `COc1ccc([C@@H]2Sc3ccccc3N(CCN(C)C)C(=O)[C@@H]2OC(C)=O)cc1`, for which the cytotoxicity is 31.1%.

Take `COc1ccc(C(=O)c2ccc(OC)c(N)c2)cc1N`: the cytotoxicity is 53.8% (active).

`CCc1ccccc1NC(=O)CN(C)Cc1nc(N)nc(Nc2ccccc2C)n1`: the cytotoxicity is -1%.

In the case of `CCOc1cc(N2CCOCC2)c(OCC)cc1NS(=O)(=O)c1ccc(Cl)s1`, the cytotoxicity was 51.9% (active).

As for `CCc1ccc(OC)c(S(=O)(=O)Nc2ccccc2C)c1`, the cytotoxicity was 3.8%.

`Cc1ccc(C2C(C(=O)O)c3ccccc3C(=O)N2C)o1` (configuration not stated): the cytotoxicity was 3.3%.

Consider `CN1CC=C2C(C#N)=C(N)C(C#N)(C#N)[C@H](c3ccoc3)[C@H]2C1`, for which the cytotoxicity was -7.5%.

For `CC(=O)c1ccc(NC(=O)c2ccn[nH]2)cc1`, the cytotoxicity was -0.3%.

For `O=S(=O)(Nc1ccc2c(c1)OCO2)c1ccc(Br)s1`, the cytotoxicity was 9.9%.

Turning to `CN(C)S(=O)(=O)c1cccc(-c2nnc(-c3ccccc3)o2)c1`, the cytotoxicity was -8%.

Turning to `COc1ccc(NC(=O)C(CC(C)C)NC(=O)c2ccccc2C)cn1` (configuration not stated), the cytotoxicity is 0.6%.

Consider `CC(C(=O)OCc1nnc(-c2ccccc2)o1)N1C(=O)c2ccccc2C1=O` (configuration not stated), for which the cytotoxicity is 4.5%.

With `CC(C)(C)C(=O)Nc1sc2c(c1C#N)CCCCC2`, the cytotoxicity was 5.8%.

With `Cc1cccc(NS(=O)(=O)c2cc(C(=O)N3CCN(C)CC3)ccc2C)c1`, the cytotoxicity was -3.1%.

In the case of `O=C(NCc1ccccn1)[C@@H]1C[C@H]1[C@@H](NP(=O)(c1ccccc1)c1ccccc1)c1ccccc1`, the cytotoxicity is -17.9%.

Turning to `CCC(=O)Nc1ccc(NC(=O)c2cc3ccccc3o2)cc1`, the cytotoxicity was -1.5%.

Regarding `CN1CCN(c2ccc(Cl)cc2NS(=O)(=O)c2ccccc2Cl)CC1`, the cytotoxicity was -1.9%.

With `CCc1ccccc1NC(=O)CN1C(=O)C2CCCN2c2ncc(Cl)cc21` (configuration not stated), the cytotoxicity is -1.2%.

For the compound `Cn1c(SCc2ccon2)nc2ccccc2c1=O`, the cytotoxicity was 2.4%.

As to `CC(/C=N/NC(=O)c1n[nH]c2c1CCC2)=C\c1ccccc1`, the cytotoxicity was 71.7% (active).

As for `O=C(NCC(c1cccnc1)N1CCN(c2ccccc2)CC1)OCc1ccccc1` (configuration not stated), the cytotoxicity was 3.4%.

Regarding `CC(=O)Nc1ccc2nc(-c3ccccn3)[nH]c2c1`, the cytotoxicity was 7.2%.

Consider `COCCCNC(=O)Cn1cc2c(n1)CCC(C)C2` (configuration not stated), for which the cytotoxicity is -3.5%.

With `N#CC1=C(N)C(C#N)(C#N)[C@H](c2ccoc2)[C@H]2CN(Cc3ccccc3)CC=C12`, the cytotoxicity was 66.1% (active).

As for `Cn1c(N)c(C(=O)COC(=O)c2cc(C(F)(F)F)nc3ccccc23)c(=O)n(Cc2ccccc2)c1=O`, the cytotoxicity was 5.9%.

Turning to `COc1ccc(C(=O)c2ccc(OC)c(OC)c2)cc1OC`, the cytotoxicity was 14.8%.

`COc1ccc(-n2nnnc2S(=O)(=O)CC(=O)N2CCCCC2)cc1`: the cytotoxicity is 54.3% (active).

For `Cc1noc(/C=C/c2ccco2)c1S(=O)(=O)N1CCC(C(=O)N(C)Cc2ccccc2)CC1`, the cytotoxicity was -4.4%.

As for `N=c1n(CCOc2ccccc2)c2ccccc2n1CCN1CCOCC1`, the cytotoxicity was 6.2%.

Take `Cc1cc(N2CCCC2)nc(-c2ccccc2O)n1`: the cytotoxicity was 1.6%.

For `Cc1nnc(SCCn2c(N3CCN(C)CC3)nc3c2c(=O)[nH]c(=O)n3C)s1`, the cytotoxicity was -10.1%.

For the compound `COC(=O)Nc1nc2ccc(C(=O)c3ccccc3)cc2[nH]1`, the cytotoxicity is 61.1% (active).

On to `Cc1c(NC(=O)c2ccc(=O)oc2)c(=O)n(-c2ccccc2)n1C`, for which the cytotoxicity is 32.6%.

For the compound `COC(=O)c1ccccc1NC(=O)CSc1nc(-c2ccco2)cc(C(F)(F)F)n1`, the cytotoxicity is 52.3% (active).

As to `CC(=O)c1ccc(Oc2cc(C)nc(-n3nc(C)cc3C)n2)cc1`, the cytotoxicity was 50.3% (active).

Regarding `COc1ccc(NC(=O)c2cc(=O)c3ccccc3o2)cn1`, the cytotoxicity is 7%.

Take `O=C(NCc1ccccc1)C1(c2ccccc2)CCN(S(=O)(=O)c2ccccc2)CC1`: the cytotoxicity is -1.9%.

Take `CCCOc1ccccc1C1CC(=O)Nc2cc3c(cc21)OCCO3` (configuration not stated): the cytotoxicity is 58.6% (active).

With `O=S(=O)(c1ccccc1)N1c2cc(Cl)ccc2Oc2nc3ccccc3nc21`, the cytotoxicity is -4.7%.

For `O=C1CCCN1c1ccc(S(=O)(=O)NCCOc2ccccc2)cc1`, the cytotoxicity is -6.1%.

As for `Cc1nnc(Sc2nc(Sc3nnc(C)s3)nc(N3CCN(C)CC3)n2)s1`, the cytotoxicity was 59.7% (active).

Regarding `CCCCNC(=O)c1ccc2c(c1)N(CC)C(=O)c1ccccc1S2(=O)=O`, the cytotoxicity was -4.4%.

Take `FC(F)(F)c1ccc(N2CCN(c3ncnc4c3nnn4Cc3ccccc3Cl)CC2)cc1`: the cytotoxicity was -17.6%.

With `CCOc1ccccc1-n1c(SCC(N)=O)nnc1-c1cccnc1`, the cytotoxicity is 7.9%.

For the compound `COc1ccc(Cl)cc1NS(=O)(=O)c1ccc(OC)c(OC)c1`, the cytotoxicity was -2.2%.

For the compound `COc1cc(OC)cc(-n2nnnc2SCC(=O)N2CCCC2)c1`, the cytotoxicity was -5.2%.

Turning to `N#Cc1c(-c2ccc(Cl)cc2)ccn2nc(C3CCCCC3)nc12`, the cytotoxicity is -4%.

Consider `CN(C)c1ccc(C(=O)c2ccc(O)cc2O)cc1`, for which the cytotoxicity is 3.6%.

As to `N#CC(c1ccc(Cl)cc1)c1ccc2c(C(F)(F)F)cc(C(F)(F)F)nc2n1` (configuration not stated), the cytotoxicity was 51.3% (active).

As to `COC(=O)c1ccc(OC(=O)c2ccc(OCc3c(C)noc3C)c(OC)c2)cc1`, the cytotoxicity is -2%.

Turning to `Cc1cccc(N2CCN(C(=O)c3ccncc3)CC2)c1C`, the cytotoxicity was 21.3%.

Regarding `O=C(O)c1ccccc1C(=O)N1CCN(c2cccc(Cl)c2)CC1`, the cytotoxicity is 8.7%.

Regarding `COc1ccccc1CNC(=O)C(=O)NCC1CCCO1` (configuration not stated), the cytotoxicity was 0.9%.

`CCOc1cc(C2CC(=O)Nc3cc(C)c(C)cc32)ccc1O` (configuration not stated): the cytotoxicity was -0.2%.

For the compound `COC(=O)C1CC(=O)N(CCc2c[nH]c3ccccc23)C1` (configuration not stated), the cytotoxicity was 2.6%.

`Cc1cc(NC(=O)CCCSc2nc(-c3ccco3)cc(C(F)(F)F)n2)no1`: the cytotoxicity is 2.7%.

Consider `CCc1cn([C@H]2C[C@H](O)[C@@H](CO)O2)c(=O)[nH]c1=O`, for which the cytotoxicity is -0.3%.

On to `COc1cccc(NC(=O)CC2C(=O)NC3CCCCC3N2C(=O)c2ccc(F)cc2)c1` (configuration not stated), for which the cytotoxicity was -16.2%.

With `FC(F)(F)c1cc(-c2ccco2)nc(-n2cnc3ccccc32)n1`, the cytotoxicity was -14.2%.

As to `COc1ccc(CCn2c(-n3nc(C)cc3C)nc3c2c(=O)[nH]c(=O)n3C)cc1`, the cytotoxicity was 55.6% (active).

On to `O=C(NCC(c1cccs1)N1CCOCC1)c1ccco1` (configuration not stated), for which the cytotoxicity is 9%.

Regarding `COc1ccc(C(=O)N2CCN(c3cccc(Cl)c3)CC2)cc1`, the cytotoxicity is -4.7%.

Regarding `CN1/C(=C\C(=O)C(F)F)C(C)(C)c2ccccc21`, the cytotoxicity was -3.2%.

Turning to `CNc1cc(C)nc(-n2nc(C)cc2C)n1`, the cytotoxicity was 2.1%.

On to `Cc1nc2c(sc3nc4c(cc32)COC(C)(C)C4)c(=O)n1CC(=O)NCc1ccco1`, for which the cytotoxicity is 55.6% (active).

With `Cc1ccc(C2C(C#N)=C(N)Oc3n[nH]c(C)c32)cc1` (configuration not stated), the cytotoxicity was 1.3%.

With `c1ccc(Nc2ccccc2Nc2ccccn2)nc1`, the cytotoxicity was 0.4%.

In the case of `OC1CCN(c2c3c(nc4cc(-c5ccc(F)cc5)nn24)CCC3)CC1`, the cytotoxicity was -17.8%.

`OC(c1cccnc1)c1cccs1` (configuration not stated): the cytotoxicity was -4.7%.

Consider `Oc1c(CN2CCOCC2)cc(COCc2ccccc2)c2cccnc12`, for which the cytotoxicity was 20.5%.

Consider `CCC(=O)N1c2ccccc2NC2=C(C(=O)CCC2)C1c1cccnc1` (configuration not stated), for which the cytotoxicity is -7%.

For `CCOc1ccccc1C1CC(=O)NC2=C1C(=O)CCC2` (configuration not stated), the cytotoxicity is 11.2%.

Take `CC(C)CC(NC(=O)C1CCC(C)CC1)C(=O)NCc1ccccn1` (configuration not stated): the cytotoxicity was 23.1%.

As to `COc1ccc(N(CC(=O)Nc2cc(Cl)ccc2OC)S(=O)(=O)c2c(C)noc2C)cc1`, the cytotoxicity is 53.8% (active).

On to `O=C(CSc1nnc(COc2ccc(Cl)cc2)o1)N1c2ccccc2CCc2ccccc21`, for which the cytotoxicity was 62.4% (active).

`Cc1ccc(NC(=O)N(CCCN2CCOCC2)Cc2cc3cc4c(cc3[nH]c2=O)OCO4)cc1`: the cytotoxicity is -5.1%.

In the case of `O=C(OC1CCS(=O)(=O)c2sccc21)c1ccccc1` (configuration not stated), the cytotoxicity was -6.9%.

With `COc1ccc(OC)c(S(=O)(=O)N2c3ccccc3CC2C)c1` (configuration not stated), the cytotoxicity was 10.1%.

As to `CCN(CC)c1ccc(NC(=O)c2cccc(OC)c2)c(C)c1`, the cytotoxicity was 16.9%.

With `Cc1ccc2c(C)c(C(=O)Nc3nnc(C)s3)oc2c1`, the cytotoxicity was 1.1%.

As for `O=C1CC(c2cccs2)c2cc3c(cc2N1)OCO3` (configuration not stated), the cytotoxicity is 13.7%.

For `CCOC(=O)c1[nH]c(C)c(C(=O)Nc2cccc(Cl)c2C)c1C`, the cytotoxicity was 33.8%.

Turning to `CCOC(=O)c1c(C)cc(=O)oc1C`, the cytotoxicity was -21.5%.

As to `COc1ccc(C(=O)CSc2nc(SC)ns2)cc1OC`, the cytotoxicity was 7.5%.

As for `O=C(CCl)N(c1ccccc1)c1c[nH]c2ccccc12`, the cytotoxicity was 71% (active).

In the case of `COc1ccccc1OCCCn1cc(C#N)c2ccccc21`, the cytotoxicity was 76.4% (active).

For the compound `Cc1c(C(=O)OCC2CCCO2)[nH]c2c1C(=O)CC(c1ccco1)C2` (configuration not stated), the cytotoxicity was 52.9% (active).

`Cc1ccc(SCC(=O)NCCCN2CCOCC2)cc1`: the cytotoxicity is 4.3%.

As to `CCSc1nnc(NC(=O)COc2ccccc2)s1`, the cytotoxicity was -5%.
